Measured values taken from PubChem BioAssay (NCATS).
Several values for one entry are separate records, joined by “and”; a condition that tells them apart may be missing. Identical values can stand only once. Records with an inconclusive call do not appear. Unmarked numbers belong to inactive results. Activity calls are given as the source filed them. Calls come from the whole dose curve; as a rule, active = well fitted curve in the direction sought with a large enough effect; inconclusive = small, poorly fitted or top-dose-only effect, or another doubt; inactive = no such curve, though single readings can be large or run the other way.
% is set by controls: 0 for no effect and ±100 for the full control effect; potency is the fitted concentration of half-maximal effect.

Assay: qHTS Assay for Identifying Gametocytocidal Compounds (AID 743244);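 for max response: actives lower the fluorescent signal which means gametocytes are killed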
Settings: P. falciparum 3D7 stage III-V gametocytes, alamarBlue, 72 h; max response: stronger effect = lower value
Text: Malaria cases and deaths have dropped 50% in 29 countries since 2000 due to the combined effects of long-lasting insecticidal bednets, indoor residual spraying, and artemisinin-based combination therapies (ACTs). This success has raised hopes for malaria eradication and consequently stimulated interest in developing new reagents that block gametocyte transmission such as novel and safe gametocytocidal drugs. However, previous drug development efforts have focused primarily on the asexual parasites that cause symptoms, but not malaria transmission. Consequently, patients can remain infectious for weeks after the clearance of asexual parasites and clinical symptoms. To be transmitted from person to person via a mosquito, the parasites must switch from asexual to sexual development and produce male and female gametocytes. Malaria gametocytes consist of five stages (I, II, III, IV and V). The late stage gametocytes (III, IV and V) are difficult to be cultured in vitro and the long lifespan of mature gametocytes allows them being transmitted from host to mosquitoes unless they are completely eliminated by gametocytocidal agents. To identify gametocytocidal compounds which are capable of killing late stage P. falciparum gametocytes, a high throughput gametocyte viability assay was employed. This assay uses oxidoreduction indicator, alamarBlue, as a general measure of metabolic activity of gametocytes. Within live cells, the nonfluorescent resazurin is reduced to resorufin, a bright red fluorescence dye. Fluorescence decreases upon treatment of gametocytocidal compounds. P. falciparum gametocyte (3D7 strain) was used in this study.
The 1536-well gametocycidal viability assay was based on the previous method of Tanaka et al. Stage III-V gametocytes were tested against three compound libraries, including 4265 compounds from NCGC pharmaceutical collection, 400 from Malaria Box library, and 550 from an internal collection of kinase inhibitors. Briefly, 2.5 ul/well incomplete medium was dispensed into each well of 1,536-well plates using the Multidrop Combi followed by 23 nl compound transferring using the NX-TR Pintool (WAKO Scientific Solutions, San Diego, CA). Then, 2.5 ul/well of gametocytes was dispensed with a seeding density of 20,000 cells/well using the Multidrop Combi. The assay plates were incubated for 72 h at 37C with 5% CO2. After addition of 5 ul/well of 2X AlamarBlue dye (Life Technologies, cat. no. DAL1100), the plates were incubated for 24 h at 37C with 5% CO2 and then were read in a fluorescence detection mode (Ex = 525 nm, Em = 598 nm) on a ViewLux plate reader (PerkinElmer).
Work on `CC(=O)N[C@@H](CC(=O)N[C@@H](CCC(=O)O)C(=O)O)C(=O)O` yielded a max response of -4.86%.
For `CC[N+](C)(C)Cc1ccccc1Br`, the max response was 2.98%.
Work on `O=C(Nc1ccc(Br)cc1)c1cc(Br)c(Br)s1` yielded a max response of 1.98%.
For `Cc1ccccc1OCC(O)CNCCOc1ccc(C(N)=O)cc1` (stereo not given), the max response was 6.36%.
For `COC(=O)C1=C(C#N)NC(C)=C(C(=O)OC(C)C)C1c1cccc([N+](=O)[O-])c1` (stereo not given), the max response was 13.2%.
For `O=C(COc1ccc(Cl)cc1)OCCNC12CC3CC(CC(C3)C1)C2`, the max response was -2.86%.
With `COC(=O)[C@H]1[C@H]2C[C@@H]3c4[nH]c5ccccc5c4CCN3C[C@H]2C[C@@H](OC(=O)c2cc(OC)c(OC)c(OC)c2)[C@@H]1OC` the Potency was 8.91 µM (active).
Work on `CCC1(Cc2ccc(N)cc2)CCC(=O)NC1=O` (stereo not given) yielded a max response of 9.55%.
For `CC(=O)Oc1cc(C)c(OC(C)=O)c2ccccc12`, the Potency was 6.31 µM (active).
`C#C[C@]1(O)CC[C@H]2[C@@H]3CCC4=C/C(=N/O)CC[C@@H]4[C@H]3CC[C@@]21CC` gave a max response of -2.15%.
Work on `CCOC(=O)O[C@]1(C(=O)COC(=O)CC)CC[C@H]2[C@@H]3CCC4=CC(=O)C=C[C@]4(C)[C@H]3[C@@H](O)C[C@@]21C` yielded a max response of 11.8%.
With `CO[C@@H]1[C@@H](O[C@@H]2O[C@H](C)[C@@H](O[C@H]3C[C@@](C)(O)[C@@H](OC(=O)CC(C)C)[C@H](C)O3)[C@H](N(C)C)[C@H]2O)[C@@H](CC=O)C[C@@H](C)C(=O)/C=C/C2OC2C[C@@H](C)OC(=O)C[C@H]1OC(C)=O` (stereo not given in full) the Potency was 10 µM (active).
Molecule `O=C(Nc1cccc(C(F)(F)F)c1)c1cc(Br)cc(Br)c1O` has a max response of -2.44%.
Work on `C[C@]12C=CC(=O)C=C1CC[C@@H]1[C@@H]2[C@@H](O)C[C@@]2(C)[C@H]1CC[C@]2(O)C(=O)COC(=O)CCC(=O)O` yielded a max response of -8.44%.
For `O=S(=O)(O)O`, the max response was -4.98%.
Work on `COc1ccc(CCNC[C@H](O)c2ccc(O)cc2)cc1OC` yielded a max response of 3.09%.
Molecule `C#CCOc1ccc2c(C)cc(=O)oc2c1` has a max response of 7.39%.
For `CCC1OC(=O)C[C@@H](O)[C@H](C)[C@@H](O[C@@H]2O[C@H](C)C[C@H](N(C)C)[C@H]2O)[C@@H](CC=O)C[C@@H](C)C(=O)/C=C/[C@]2(C)OC2C1C` (stereo not given in full), the Potency was 10 µM (active).
For `COc1cc([C@@H]2c3cc4c(cc3[C@@H](O[C@@H]3O[C@@H]5CO[C@@H](C)O[C@H]5[C@H](O)[C@H]3O)[C@H]3COC(=O)[C@H]23)OCO4)cc(OC)c1O`, the max response was -3.58%.
With `CC(=O)Oc1c(C)cc(OCC(O)CNC(C)C)c(C)c1C` (stereo not given) the Potency was 15.8 µM (active).
`CC(C)(C)C1(O)CCN2CC3c4ccccc4CCc4cccc(c43)C2C1` (stereo not given) showed a max response of 10.9%.
Work on `C[C@H]1C[C@H]2[C@@H]3CCC4=CC(=O)C=C[C@]4(C)[C@@]3(F)[C@@H](O)C[C@]2(C)[C@@]1(O)C(=O)CO` yielded a max response of -4.91%.
With `CO/N=C(\C(=O)N[C@@H]1C(=O)N2C(C(=O)O)=C(CSc3cnns3)CS[C@H]12)c1csc(N)n1` the max response was 2.82%.
For `Nc1c(N=Nc2ccc(-c3ccc(N=Nc4cc(S(=O)(=O)O)c5ccccc5c4N)cc3)cc2)cc(S(=O)(=O)O)c2ccccc12`, the max response was 13.5%.
Molecule `CCCCC(=O)N(Cc1ccc(-c2ccccc2-c2nn[nH]n2)cc1)[C@@H](C(=O)O)C(C)C` has a max response of -5.58%.
With `CC(=O)OC(C)OC(=O)C(C)c1ccc(-c2ccccc2)c(F)c1` (stereo not given) the max response was -5.75% and -9.98%.
`CC(C)NCC1CCc2cc(CO)c([N+](=O)[O-])cc2N1` (stereo not given) gave a max response of -6.43%.
With `OC[C@H]1O[C@@H](n2cnc3c2NC=NC[C@H]3O)C[C@@H]1O` the max response was -6.17%.
Molecule `CC(Oc1ccccc1)C(=O)N[C@@H]1C(=O)N2[C@@H]1SC(C)(C)[C@@H]2C(=O)O` (stereo not given in full) has a max response of 15.7%.
Molecule `Cc1ccccc1` has a max response of 2.65%.
For `CC(=O)O[C@]1(C(C)=O)CC[C@H]2[C@@H]3CCC4=CC(=O)CC[C@]4(C)[C@@]3(F)[C@@H](O)C[C@@]21C`, the max response was 11%.
In the case of `O=C(O)C[C@H](O)C[C@H](O)/C=C/c1c(C2CC2)nc2ccccc2c1-c1ccc(F)cc1`, the max response is reported as 4.27%.
In the case of `COC(=O)C1=C(C)NC(C)=C(C(=O)OCCCN2CCC(c3ccccc3)(c3ccccc3)CC2)[C@H]1c1cccc([N+](=O)[O-])c1`, the Potency is reported as 14.8 µM (active).
`CC1=C(/C=C/C(C)=C/C=C/C(C)=C/C=C/C=C(C)/C=C/C=C(C)/C=C/C2=C(C)C(=O)CCC2(C)C)C(C)(C)CCC1=O` showed a max response of 6.31%.
Work on `Nc1nc(N)c2nc(CNc3ccc(C(=O)N[C@@H](CCC(=O)O)C(=O)O)cc3)cnc2n1` yielded a max response of 13.9%.
Work on `Nc1ncnc2c1ncn2[C@@H]1O[C@H](COP(=O)(O)OP(=O)(O)OP(=O)(O)O)[C@@H](O)[C@H]1O` yielded a max response of -2.1%.
With `C=C(NC(=O)C(=C)NC(=O)c1csc(C2=N[C@@H]3c4csc(n4)[C@H]4NC(=O)c5csc(n5)[C@H]([C@](C)(O)[C@@H](C)O)NC(=O)[C@H]5CSC(=N5)C(=CC)NC(=O)C([C@@H](C)O)NC(=O)c5csc(n5)[C@]3(CC2)NC(=O)[C@H](C)NC(=O)C(=C)NC(=O)[C@H](C)NC(=O)C([C@@H](C)CC)NC2C=Cc3c([C@H](C)O)cc(nc3C2O)C(=O)O[C@@H]4C)n1)C(N)=O` (stereo not given in full) the Potency was 11.2 µM (active).
With `CCCCCCCCCCCCCC[n+]1ccc(C)cc1` the Potency was 7.94 µM (active).
For `CO[C@H]1C=CO[C@@]2(C)Oc3c(C)c(O)c4c(O)c(c5c(nc6cc(C)ccn65)c4c3C2=O)NC(=O)/C(C)=C\C=C[C@H](C)[C@H](O)[C@@H](C)[C@@H](O)[C@@H](C)[C@H](OC(C)=O)[C@@H]1C`, the Potency was 12.6 µM (active).
In the case of `CCC(=O)NCCC1CCc2ccc3c(c21)CCO3` (stereo not given), the max response is reported as 12.4%.
